From PubChem BioAssay AID493004 (Broad Institute, 2010)
In all, about 2,300 compounds went through this assay and fewer than 10 were called active.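 The calls were made as follows: active = Signal drops as the depositor expects, and the fitted half-maximal dose is no more than ten times the top valid tested dose; inconclusive = Poor fit, or a flat curve whose signal drops by 30% to 70%; inactive = the rest.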 Not all results are given here.

Assay: growth restoration of Mot1-301 yeast on galactose, dose response, SUMO pathway inhibitor project, whole organism, S. cerevisiae, ATP luminescence, cherry-picked samples (AID 493004);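 also: more negative values mean stronger growth rescue toward the control strain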
Settings: S. cerevisiae Mot1-301 galactose growth, 24 h, -100 = growth of slx-deleted rescue strain; series mostly up to 42 µM

outcome, inactive:
Cc1ccc(CC2CC(=O)N(c3ccc4c(c3)OCCO4)C2=O)cc1 (stereo unspecified)
O=C(CCc1ccccc1)NNC(=O)c1ccc(Br)cc1
Cc1ccc(N2C(=O)C3N=NN(CC(=O)N4N=C(c5cccc6ccccc56)CC4c4ccccc4)C3C2=O)cc1 (stereo unspecified)
CC1CCN(Cc2nc3c(c(=O)n(C)c(=O)n3C)n2CCc2ccccc2)CC1
COc1cc(CNCc2ccc3c(c2)OCO3)c([N+](=O)[O-])cc1OC
O=C(Nc1ccccc1N1CCN(c2ccccc2)CC1)c1cccc(F)c1
N#CC(C#N)=CN=c1ccn(Cc2ccc(Cl)cc2Cl)cc1
Cc1cccc(C)c1NC(=O)C(Cl)C(=O)c1ccccc1 (stereo unspecified)
Cc1cc(C)cc(NC(=O)C2CCCN(S(=O)(=O)c3ccc4[nH]c(=O)ccc4c3)C2)c1 (stereo unspecified)
Cc1cc(Br)ccc1NC(=O)c1cnc(N2CCN(c3ccccn3)CC2)c2ccccc12
Cc1ccc2c(c1)C(O)(CC(=O)c1cccnc1)C(=O)N2 (stereo unspecified)
COc1ccc(OCCC(=O)c2ccc(OC)cc2)cc1
CCN(CC)C(=O)CSc1nnc(CNc2ccc(F)cc2)n1Cc1ccco1
O=Cc1ccc(Oc2cccc(C(F)(F)F)c2)nc1
Cc1cc(C)cc(C(=O)NC(CC(N)=O)c2ccc(N3CCC(N4CCCCC4)CC3)c([N+](=O)[O-])c2)c1 (stereo unspecified)
CCCC(=O)N(CCN1CCOCC1)c1nc2ccc(OCC)cc2s1
CC1=CC(=O)C=CC1(C)C(Cl)(Cl)Cl (stereo unspecified)
CCc1nc2ccccc2c(C(=O)OC2CCCCC2=O)c1C (stereo unspecified)
COC(=O)c1cc2occc2n1Cc1nc(-c2ccccc2C)oc1C
CCC(C)[C@H]1COCCS(=O)(=O)N1Cc1ccc(C)cc1 (stereo partly specified)
Cc1nc2sc(C(c3ccco3)N3CCOCC3)c(O)n2n1 (stereo unspecified)
COc1ccc(S(=O)(=O)N2CCOC2CNC(=O)C(=O)NCc2ccncc2)cc1C (stereo unspecified)
O=C(NNS(=O)(=O)c1c(F)cc(F)c(Cl)c1F)C12CC3CC(CC(C3)C1)C2
CCn1c(SCC(=O)N/N=C/c2ccccc2OCC(=O)O)nnc1-c1ccc(C(C)(C)C)cc1
C=C(Cl)COC(=O)C1C2C=CC(C2)C1C(=O)O (stereo unspecified)
CCOc1ccc(N(CC)S(=O)(=O)c2cccc3nsnc23)cc1
CCC(CC)C(=O)Nc1ccc(S(=O)(=O)Nc2nccs2)cc1
O=c1c2c(ncn1Cc1ccccc1)nc1n2CCC1
Cc1ccc(S(=O)(=O)CCC(=O)OCC(=O)N(C)C2CCS(=O)(=O)C2)cc1 (stereo unspecified)
COc1cc(C(=O)OCC(=O)NC(C)CCc2ccccc2)cc(OC)c1OC (stereo unspecified)
O=C(NCc1ccccc1Cl)C(=O)NCC1CCCN1S(=O)(=O)c1cccs1 (stereo unspecified)
COc1cccc(NC(=O)c2nn(C34CC5CC(CC(C5)C3)C4)cc2[N+](=O)[O-])c1
CC(C)n1c(O)c(N=Nc2ccccn2)c2ccccc21
CCCCC1=CC2=CC(=O)C(C)(OC(=O)CC)C(=O)C2=CN1CCCOC(C)C (stereo unspecified)
Cc1ccc(Nc2cc(C)nc3c(C)ccc([N+](=O)[O-])c23)cc1
CCC1(CC)NC(=O)N(CC(=O)OCC(=O)NC(=O)c2ccccc2)C1=O
CCN1CCCC1CNC(=O)Cn1cnc2ccc(S(=O)(=O)N3CCC(C)CC3)cc2c1=O (stereo unspecified)
CN(C)/C(CN1CCCCC1)=C1\N=C(c2ccccc2)OC1=O
COC(=O)c1sccc1NC(=O)CC1C(=O)NCCN1C(=O)Nc1ccc(F)cc1F (stereo unspecified)
COc1cc(NC(=O)C2=CC(c3ccco3)=NS(=O)(=O)N2C)cc(OC)c1OC
CN(C)C(=O)c1coc2nc3ccccc3nc12
O=C(Nc1nccs1)C1CCN(S(=O)(=O)c2ccc(Cl)c(C(F)(F)F)c2)CC1
Cc1cccc(-[n+]2c(-c3cccc(Br)c3)[nH]c3nc4ccccc4nc32)c1
COCCCN1C(=O)c2ccc(C(=O)Nc3ccc(OC)cc3OC)cc2C1=O
COc1ccc(/C=C(\C#N)C(=O)NCCCn2ccnc2)cc1
Cn1c(C(=O)NCCc2ccsc2)cc2c(=O)n(C)c3ccccc3c21
CN(NC(=O)c1ccccc1F)c1nc(C(F)(F)F)nc2ccccc12
Cc1cc(C)c2c(Cn3ccnc3)cc(=O)oc2c1
COc1ccc(-c2cn(-c3ccc(C)cc3)c(=O)n2CC(=O)Nc2ccc(OC)c(OC)c2)cc1
O=C1CCC(=O)N1CCOP1(=O)COc2ccccc2OC1
CCOc1ccc(C(C(=O)NC2CCCC2)N(C(=O)c2snc(C(N)=O)c2N)C2CCCC2)cc1 (stereo unspecified)
Cc1ccc(O)c(CNc2nc3ccccc3n2C)c1
NC(=O)c1cc(S(=O)(=O)N2CCCC2)ccc1OCc1ccc(F)cc1
COc1ccccc1CSc1ncc(-c2ccc([N+](=O)[O-])cc2)[nH]1
O=C(CP(=O)(c1ccccc1)c1ccccc1)N1CCOCC1
N#CC1=C(N)Oc2n[nH]c(CSc3ccccc3)c2C12C(=O)Nc1ccccc12 (stereo unspecified)
COc1ccc(OC)c2c(N)c(C#N)c(C(F)(F)C(F)(F)F)nc12
COCCNC(=O)C(c1ccc(C)cc1)N(C(=O)CCC(=O)Nc1ccccn1)c1cccc(C)c1 (stereo unspecified)
CC(C)c1cc(C(=O)N/N=C/C(Br)=C/c2ccccc2)n[nH]1
CCCc1cc(=S)n2c([nH]c3ccccc32)c1C#N
CCOc1ccc(Cn2c(SCCCCC#N)nc3c2c(=O)n(C)c(=O)n3C)cc1OCC
COc1cccc(-n2c(SCC(=O)NC3CCCCC3)nc3n[nH]c(C)c3c2=N)c1
Cc1ccc(C)c(S(=O)(=O)n2cnc3ccccc32)c1
COc1ccc(C(=O)OCC(=O)c2ccc(C)c(S(=O)(=O)N3CCOCC3)c2)cc1OC
Cc1cccc(N(C(=O)c2ccc(CN3CCOCC3)o2)C(C(=O)NC2CCCCC2)c2ccc(F)cc2)c1 (stereo unspecified)
O=C(NC1CCCCC1)c1ccc2c(=O)n(CC3CCCO3)c(=O)[nH]c2c1 (stereo unspecified)
